From PubChem
The list is not random: actives were taken first. Their share in the collection is about 17%.
TGFb SMAD3 inh: qHTS for Inhibitors of TGF-b; HepG2 CAGA-GFP TGF-b/SMAD3 reporter, GFP fluorescence, 18 h; TGF-beta stimulated, 500 pg/mL final; Potency, µM (doses to about 46.1 µM), without a hit: at the highest dose activity, negative = inhibition, most hits filed as inhibitors; 410,000 tested, 1.2% active; AID 588855, 2011; further: on the % scale 0 is the no-effect control and ±100 the full control effect; nearly all actives have a fitted effect of over 65% in size
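TGF-beta reporter screen: HEPG2 CAGA-GFP, 1% FBS, 500 pg/mL TGF-beta final, 18 h; per-cell GFP summed per well; curves fitted and categorized by class.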
DT40 TDP1 no CPT: qHTS for Inhibitors of human tyrosyl-DNA phosphodiesterase 1 (TDP1): qHTS in cells in absence of CPT. 420,000 tested, 15% active. DT40 Tdp1-/- hTDP1 cells, no CPT, ATP luminescence, 48 h. Potency, µM (highest dose often 46.2 µM), inactives show at the highest dose activity change, negative = growth inhibition, usual class: inhibitors; further: on the % scale 0 is the no-effect control and ±100 the full control effect; nearly all actives have a fitted effect of over 55% in size
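Growth kinetics read by CellTiter-Glo luminescence after ≥48 hr at 37 °C. Cells: DT40 Tdp1-/- stably carrying human TDP1, 400 per well, compound exposure in the absence of CPT (DMSO vehicle).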
ATXN2 expr inh: Primary qHTS for Inhibitors of ATXN expression; HEK-293 ATXN2-luciferase reporter, luminescence, 24 h; Potency, µM (doses to about 57 µM), for the others: at the highest dose activity change, negative = inhibition, actives largely listed as inhibitors; 360,000 tested, 0.72% active; AID 1745845, 2022; further: on the % scale 0 is the no-effect control and ±100 the full control effect; nearly all actives have a fitted effect of over 55% in size
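qHTS (up to 57 uM final) was run with 24 h compound exposure of reporter cells at 37 °C. Each well was multiplexed: SteadyGlo luminescence measured ATXN2-luciferase expression after a fluorogenic Gly-Phe-AFC viability readout (25 uM final).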
S2 tox: Viability Counterscreen for Primary qHTS for Inhibitors of ATXN expression; S2 cells (HEK-293 line with an ATXN2-luciferase reporter) viability, CellTiter-Fluor protease fluorescence, 24 h; Potency, µM (highest dose often 56.7 µM), most hits filed as cytotoxic; 400,000 tested, 0.49% active; AID 651635, 2014; further: nearly all actives have a fitted effect of over 40% in size
DT40 TDP1 CPT: qHTS for Inhibitors of human tyrosyl-DNA phosphodiesterase 1 (TDP1): qHTS in cells in presence of CPT | AID 686979, 2013 | chicken DT40 Tdp1-/-;hTDP1 cells + 20 nM CPT, ATP luminescence, 48 h | Potency, µM (series often up to 46.2 µM), inactives show at the highest dose activity change, negative = growth inhibition, usual class: inhibitors | 420,000 tested, 12% active; further: on the % scale 0 is the no-effect control and ±100 the full control effect; nearly all actives have a fitted effect of over 55% in size
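Cell growth measured by CellTiter-Glo luminescence after a minimum 48 h, 37 C compound exposure with 20 nM CPT in Tdp1-knockout DT40 cells stably expressing hTDP1, seeded 400/well; qHTS titration format.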
HepG2 tox: qHTS for Inhibitors of TGF-b: Cytotox Counterscreen | HepG2 CAGA-GFP viability, ATP luminescence, 18 h | Potency, µM (series often up to 46.1 µM), inactives show at the top dose activity change, negative = cytotoxicity, usual class: cytotoxic | 410,000 tested, 0.76% active
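HepG2 CAGA-GFP cells (1000/well, DMEM with 1% FBS) received compound, then TGF-beta at 500 pg/mL final, and were incubated 18 hours at 37 degrees C. Viability was read by CellTiter-Glo luminescence. Media-only wells were set as complete cell-killing and DMSO as no toxicity.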
Starred values were filed as active, the others as inactive; i = inactive; ? = inconclusive; nt = no result given; ! = not confirmed by another sample; [ ] = dose if it differs, or a comment. The call rests on the fitted dose curve; in most records, active means well fitted curve in the direction sought with a large enough effect; inconclusive means small, poorly fitted or top-dose-only effect, or another doubt; inactive means no such curve, though single readings can be large; an effect the other way counts as inactive or inconclusive. Potency means the concentration at half of the fitted maximal effect.

SMILES	TGFb SMAD3 inh	DT40 TDP1 no CPT	ATXN2 expr inh	S2 tox	DT40 TDP1 CPT	HepG2 tox
CCOP(=S)(OCC)N1CC1	-19%	15%	1%	i	15%	3%
O=c1cccc2n1CC1CNC[C@H]2C1	-4%	8%	-10%	i	-5%	4%
CC1O[C@@H](OC2CC[C@@]3(C=O)C4CC[C@]5(C)C(C6=CC(=O)OC6)CC[C@@]5(O)C4CC[C@]3(O)C2)C(O)C(O)C1O (some centres not stated)	nt	0.58µM*	nt	nt	0.46µM*	nt
CC[C@H](C)[C@@H]1NC(=O)CNC(=O)c2csc(n2)[C@H](C(C)(C)O)OC(=O)C(C)(C)[C@H](CCCC(C)(Cl)Cl)OC(=O)c2csc1n2	?	0.18µM*	-34%	i	0.052µM*	-36%
CCOc1cc(CNCCc2cccc(F)c2)ccc1OC	10%	?	-17%	i	?	-13%
Oc1c(Cl)cccc1Cc1cc(Cl)cc(Cl)c1O	11µM*	21µM*	?	i	?	-29%
Cc1ccc(Cn2nc(C(=O)Nc3ccc(Br)cc3)cc2C)cc1	?	12µM*	72%	i	?	-17%
CC(C)[C@]12O[C@H]1[C@@H]1O[C@]13[C@]1(O[C@H]1C[C@H]1C4=C(CC[C@@]13C)C(=O)OC4)[C@@H]2O	nt	0.15µM*	nt	nt	0.12µM*	nt
CCCNC(=O)N1[C@H]2CC[C@@H]1C(C(=O)OC)=C(c1cccc(C#N)c1)C2	2%	-4%	-6%	i	-14%	-3%
CC(c1ccccc1)n1cncc1C(=O)O (configuration not stated)	-21%	0%	-1%	i	-5%	13%
C=C(C)[C@H]1CN[C@H](C(=O)O)[C@H]1CC(=O)O	-2%	21µM*!	4%	i	?	3%
O=C(Cn1c(=O)oc2cc(S(=O)(=O)N3CCCC3)ccc21)Nc1cccc(C(F)(F)F)c1	-9%	15µM*	-9%	?	13µM*	6%
CCCCC(=O)Nc1c(C(=O)N2CCN(c3ccccc3F)CC2)oc2ccccc12	?	9.2µM*	nt	nt	15µM*	-25%
CCc1ccc(N2C(=O)NC(=O)/C(=C\c3cccn3CCOc3ccc(C(C)C)cc3)C2=O)cc1	2%	16µM*	-26%	?	21µM*	1%
COc1ccc(-c2nc3ccccc3n2OC(=O)N(C)C)cc1	-1%	-6%	11%	i	-1%	-7%
Cc1ccc(Cl)cc1NC(=O)N(Cc1ccc2c(c1)OCO2)C1CCN(Cc2ccccc2)CC1	?	13µM*	?	i	?	-23%
Cc1cccc(C)c1NC(=O)Cn1c(=O)n(CC2CCC(C(=O)NCCc3ccccc3)CC2)c(=O)c2ccccc21 (configuration not stated)	43%	?	5%	i	?	-33%
CCN(CC)C(=O)C(C(=O)c1cccc([N+](=O)[O-])c1)n1cc(Cl)ccc1=O (configuration not stated)	1%	?	nt	i	-20%	-2%
CNC(=O)Oc1ccc(N(C)C)cc1C(C)C	-3%	-12%	nt	i	-1%	-17%
CSc1cccc(NC(=O)C2CCN(C(=O)c3cnn(-c4ccccc4)c3-n3cccc3)CC2)c1	?	18µM*	?	?	16µM*	-20%
CC1CCCCN1Cc1c[nH]c2ccccc12 (configuration not stated)	-11%	7.3µM*	-37%	?	4.1µM*	1%
CC(C)(C)n1nnnc1C(CCc1ccccc1)N1CCC2(CC1)C(=O)NCN2c1ccccc1 (configuration not stated)	?	15µM*	?	?	21µM*	-39%
Cc1ncc(CN2CCCC(C(=O)c3sccc3C)C2)s1 (configuration not stated)	10%	-20%	-13%[11.3 µM]	i	?	-4%
